Compound in this test: c1cn2cc(-c3ccc4cn[nH]c4c3)nc(Nc3ccc(N4CCOCC4)cc3)c2n1 [entospletinib]
Description: log2 fold change, soluble protein after heating vs DMSO (PISA); higher = thermal stabilisation; K562 cells, 10 uM, 30 min; active = over 0.2 and 3.5 SD of the protein, either way, in both replicates (recomputed). An outline of the steps:
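K562 cells at 2×10^6 cells/mL were given 10 μM compound for 30 min. Aliquots then went through 3 min of heating across 48°C-58°C, were pooled, and were extracted in PBS with 0.5% NP-40 at 4°C, and the supernatant after 21,000xg for 90 min was quantified by TMTpro 16plex LC-MS/MS with channel sums equalised. Thermal stability relative to control samples, from duplicates, is given as log2 fold change.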

Of roughly 7,900 targets only a part is listed; those with a hit were picked by preference. About 0.6% of all pairs of compound and target were hits.

UniProt O14524, sequence (O14524 whole entry, looked up): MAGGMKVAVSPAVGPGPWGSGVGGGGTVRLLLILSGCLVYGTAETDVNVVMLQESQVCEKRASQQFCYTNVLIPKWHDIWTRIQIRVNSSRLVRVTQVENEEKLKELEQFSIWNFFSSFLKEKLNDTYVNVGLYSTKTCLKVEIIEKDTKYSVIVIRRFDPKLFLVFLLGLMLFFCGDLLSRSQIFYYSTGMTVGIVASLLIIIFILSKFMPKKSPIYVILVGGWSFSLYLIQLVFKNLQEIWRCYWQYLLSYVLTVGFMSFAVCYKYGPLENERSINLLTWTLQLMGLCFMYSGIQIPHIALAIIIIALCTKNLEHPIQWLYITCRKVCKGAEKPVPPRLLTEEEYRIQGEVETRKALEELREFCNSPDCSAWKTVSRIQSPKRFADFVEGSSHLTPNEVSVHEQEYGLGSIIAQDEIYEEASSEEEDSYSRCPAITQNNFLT
UniProt O60313, sequence (O60313 whole entry, looked up): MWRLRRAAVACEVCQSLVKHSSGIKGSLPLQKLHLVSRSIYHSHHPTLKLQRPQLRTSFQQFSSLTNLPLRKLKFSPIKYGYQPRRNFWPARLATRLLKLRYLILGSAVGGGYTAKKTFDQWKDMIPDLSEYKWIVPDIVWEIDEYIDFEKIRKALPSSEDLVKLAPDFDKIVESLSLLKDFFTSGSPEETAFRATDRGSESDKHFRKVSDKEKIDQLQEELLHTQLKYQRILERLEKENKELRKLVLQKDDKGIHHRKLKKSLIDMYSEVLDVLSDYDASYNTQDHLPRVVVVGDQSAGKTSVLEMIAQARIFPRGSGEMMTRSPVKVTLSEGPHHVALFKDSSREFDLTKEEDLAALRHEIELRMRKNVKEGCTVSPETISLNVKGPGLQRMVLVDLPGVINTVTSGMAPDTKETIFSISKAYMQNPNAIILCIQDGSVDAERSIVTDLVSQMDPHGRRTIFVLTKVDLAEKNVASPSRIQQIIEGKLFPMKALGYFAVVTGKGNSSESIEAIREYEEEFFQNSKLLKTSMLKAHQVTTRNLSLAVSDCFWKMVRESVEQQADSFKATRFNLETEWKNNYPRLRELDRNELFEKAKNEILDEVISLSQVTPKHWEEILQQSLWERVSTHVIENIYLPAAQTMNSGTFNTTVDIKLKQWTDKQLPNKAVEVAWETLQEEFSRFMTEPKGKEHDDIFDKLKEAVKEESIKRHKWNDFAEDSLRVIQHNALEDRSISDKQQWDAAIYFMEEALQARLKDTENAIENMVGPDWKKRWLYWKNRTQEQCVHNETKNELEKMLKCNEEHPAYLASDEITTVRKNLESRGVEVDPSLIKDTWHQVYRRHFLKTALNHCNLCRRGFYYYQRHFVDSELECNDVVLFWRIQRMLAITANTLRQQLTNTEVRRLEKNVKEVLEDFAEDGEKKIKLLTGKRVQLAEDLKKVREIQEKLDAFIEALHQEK
UniProt P51956, sequence (P51956 whole entry, looked up): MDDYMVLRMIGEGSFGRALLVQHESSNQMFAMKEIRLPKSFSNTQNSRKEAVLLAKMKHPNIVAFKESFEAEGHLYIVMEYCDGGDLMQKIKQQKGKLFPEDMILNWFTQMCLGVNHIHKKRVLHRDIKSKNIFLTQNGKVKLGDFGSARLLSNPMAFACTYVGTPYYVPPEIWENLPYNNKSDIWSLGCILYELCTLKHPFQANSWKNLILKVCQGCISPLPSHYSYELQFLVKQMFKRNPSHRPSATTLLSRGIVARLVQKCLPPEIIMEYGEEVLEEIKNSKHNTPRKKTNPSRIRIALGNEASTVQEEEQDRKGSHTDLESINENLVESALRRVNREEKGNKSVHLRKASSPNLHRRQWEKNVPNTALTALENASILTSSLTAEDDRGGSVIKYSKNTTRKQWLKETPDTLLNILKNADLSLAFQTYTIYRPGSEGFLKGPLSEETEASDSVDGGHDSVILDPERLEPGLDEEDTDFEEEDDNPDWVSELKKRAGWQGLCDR
NA, A0A494C071, sequence (A0A494C071 whole entry, looked up): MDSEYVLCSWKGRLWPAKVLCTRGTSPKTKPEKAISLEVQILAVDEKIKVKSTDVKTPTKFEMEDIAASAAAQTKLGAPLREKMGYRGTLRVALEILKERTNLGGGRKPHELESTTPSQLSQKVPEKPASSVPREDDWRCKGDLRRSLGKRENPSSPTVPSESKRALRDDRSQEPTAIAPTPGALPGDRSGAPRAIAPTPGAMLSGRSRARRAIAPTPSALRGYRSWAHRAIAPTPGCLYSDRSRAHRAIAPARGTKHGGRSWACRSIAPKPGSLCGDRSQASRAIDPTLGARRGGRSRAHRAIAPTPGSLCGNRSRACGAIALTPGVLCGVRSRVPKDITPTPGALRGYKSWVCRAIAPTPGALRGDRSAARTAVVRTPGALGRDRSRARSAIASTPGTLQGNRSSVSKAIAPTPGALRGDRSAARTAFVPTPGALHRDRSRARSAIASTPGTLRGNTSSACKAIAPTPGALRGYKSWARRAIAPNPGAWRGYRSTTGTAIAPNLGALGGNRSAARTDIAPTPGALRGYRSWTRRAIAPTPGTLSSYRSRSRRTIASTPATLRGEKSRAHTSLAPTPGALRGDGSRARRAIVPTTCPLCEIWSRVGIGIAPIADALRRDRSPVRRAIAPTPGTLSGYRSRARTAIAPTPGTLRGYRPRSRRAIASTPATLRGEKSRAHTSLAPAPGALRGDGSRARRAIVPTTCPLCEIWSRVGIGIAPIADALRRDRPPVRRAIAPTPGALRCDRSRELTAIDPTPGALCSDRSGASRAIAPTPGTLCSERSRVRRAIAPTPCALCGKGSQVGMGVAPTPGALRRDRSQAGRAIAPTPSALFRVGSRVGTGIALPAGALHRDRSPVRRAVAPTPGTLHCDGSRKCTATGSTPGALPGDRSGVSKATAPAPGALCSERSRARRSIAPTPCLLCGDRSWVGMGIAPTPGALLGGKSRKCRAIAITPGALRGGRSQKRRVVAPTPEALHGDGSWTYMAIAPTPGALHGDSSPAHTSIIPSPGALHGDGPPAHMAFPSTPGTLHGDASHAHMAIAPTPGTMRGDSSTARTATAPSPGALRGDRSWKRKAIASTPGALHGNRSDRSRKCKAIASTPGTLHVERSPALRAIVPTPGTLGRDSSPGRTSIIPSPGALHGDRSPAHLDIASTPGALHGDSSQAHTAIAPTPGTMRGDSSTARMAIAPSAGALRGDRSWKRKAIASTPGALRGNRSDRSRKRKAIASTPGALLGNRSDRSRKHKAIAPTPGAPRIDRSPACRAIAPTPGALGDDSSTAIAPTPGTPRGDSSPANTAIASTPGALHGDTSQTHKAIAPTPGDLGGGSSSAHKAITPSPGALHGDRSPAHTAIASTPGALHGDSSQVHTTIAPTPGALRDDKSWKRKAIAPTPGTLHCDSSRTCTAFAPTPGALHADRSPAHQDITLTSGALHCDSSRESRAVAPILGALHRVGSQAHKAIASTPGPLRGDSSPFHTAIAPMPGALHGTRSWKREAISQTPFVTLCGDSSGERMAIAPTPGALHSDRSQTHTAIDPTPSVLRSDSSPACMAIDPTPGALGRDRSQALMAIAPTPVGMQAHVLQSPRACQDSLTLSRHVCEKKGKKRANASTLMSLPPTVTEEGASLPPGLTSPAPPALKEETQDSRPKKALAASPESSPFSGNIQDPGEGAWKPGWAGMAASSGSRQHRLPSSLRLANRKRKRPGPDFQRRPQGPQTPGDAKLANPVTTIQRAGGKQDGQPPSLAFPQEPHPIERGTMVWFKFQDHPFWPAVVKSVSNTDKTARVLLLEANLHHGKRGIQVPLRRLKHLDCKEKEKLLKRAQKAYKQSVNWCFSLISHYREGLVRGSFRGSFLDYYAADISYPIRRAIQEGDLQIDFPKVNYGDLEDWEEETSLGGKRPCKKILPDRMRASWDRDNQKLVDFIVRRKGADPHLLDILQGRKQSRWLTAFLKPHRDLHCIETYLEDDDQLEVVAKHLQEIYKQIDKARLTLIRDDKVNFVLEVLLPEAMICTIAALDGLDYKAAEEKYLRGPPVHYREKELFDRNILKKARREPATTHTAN
UniProt O95182, sequence (O95182 whole entry, looked up): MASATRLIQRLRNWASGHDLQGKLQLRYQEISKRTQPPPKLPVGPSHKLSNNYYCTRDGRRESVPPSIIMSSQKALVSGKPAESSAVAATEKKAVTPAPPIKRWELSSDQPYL
UniProt Q8WX92, sequence (Q8WX92 whole entry, looked up): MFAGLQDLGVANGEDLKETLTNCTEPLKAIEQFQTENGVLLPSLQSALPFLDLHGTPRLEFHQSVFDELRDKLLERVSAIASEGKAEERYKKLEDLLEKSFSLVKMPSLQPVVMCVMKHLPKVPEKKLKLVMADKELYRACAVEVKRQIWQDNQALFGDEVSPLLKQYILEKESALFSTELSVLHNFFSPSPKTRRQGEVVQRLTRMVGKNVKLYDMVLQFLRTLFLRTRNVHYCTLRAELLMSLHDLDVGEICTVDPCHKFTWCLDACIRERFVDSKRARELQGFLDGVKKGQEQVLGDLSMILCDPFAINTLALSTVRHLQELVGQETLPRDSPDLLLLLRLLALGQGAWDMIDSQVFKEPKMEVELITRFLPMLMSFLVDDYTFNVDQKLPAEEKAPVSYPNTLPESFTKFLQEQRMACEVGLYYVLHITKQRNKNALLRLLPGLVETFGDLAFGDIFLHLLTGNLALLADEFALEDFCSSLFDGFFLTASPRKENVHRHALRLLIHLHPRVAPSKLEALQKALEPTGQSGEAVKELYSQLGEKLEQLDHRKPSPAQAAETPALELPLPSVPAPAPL
UniProt Q86WQ0, sequence (Q86WQ0 whole entry, looked up): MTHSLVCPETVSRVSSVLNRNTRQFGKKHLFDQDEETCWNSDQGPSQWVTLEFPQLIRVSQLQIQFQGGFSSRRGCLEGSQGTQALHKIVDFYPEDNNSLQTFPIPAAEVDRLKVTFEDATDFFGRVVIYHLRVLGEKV
UniProt P56556, sequence (P56556 whole entry, looked up): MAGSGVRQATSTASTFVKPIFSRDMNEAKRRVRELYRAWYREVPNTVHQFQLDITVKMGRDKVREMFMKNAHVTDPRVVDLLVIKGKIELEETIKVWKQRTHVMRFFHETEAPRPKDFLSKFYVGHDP

For NOP56 (UniProt O00567), the log2 fold change was -0.012 (inactive).

On to NNMT (UniProt P40261), for which the log2 fold change is 0.042 (inactive).

Regarding MYH10 isoform 3 (UniProt P35580), the log2 fold change is -0.073 (inactive).

With OSBPL8 (UniProt Q9BZF1), the log2 fold change was 0.084 (inactive).

As to MSH3 (UniProt P20585), the log2 fold change is -0.095 (inactive).

For the target MRPS5 (UniProt P82675), the log2 fold change is 0.044 (inactive).

With MKRN2 (UniProt Q9H000), the log2 fold change is -0.038 (inactive).

As for NR2C2AP isoform 2 (UniProt Q86WQ0), the log2 fold change is 0.004 (inactive).

NDUFA6 (UniProt P56556): the log2 fold change is -0.041 (inactive).

As for MTHFS (UniProt P49914), the log2 fold change is 0.127 (inactive).

OPA1 isoform 2 (UniProt O60313): the log2 fold change is -0.008 (inactive).

With NEK3 (UniProt P51956), the log2 fold change is -0.002 (inactive).

On to NELFB isoform 2 (UniProt Q8WX92), for which the log2 fold change is -0.039 (inactive).

For MTHFD1, A0A384N5Y3, the log2 fold change was 0.051 (inactive).

As for NNT (UniProt Q13423), the log2 fold change is -0.042 (inactive).

For NA, A0A494C071, the log2 fold change is -0.105 (inactive).

As for MRPS10 (UniProt P82664), the log2 fold change is 0.054 (inactive).

Turning to PAFAH1B2 (UniProt P68402), the log2 fold change was 0.022 (inactive).

With MRPL50 (UniProt Q8N5N7), the log2 fold change was -0.005 (inactive).

For the target NEMP1 (UniProt O14524), the log2 fold change is -0.121 (inactive).

For NHLRC2 (UniProt Q8NBF2), the log2 fold change is 0.097 (inactive).

For NOS1AP (UniProt O75052), the log2 fold change is -0.337 (inactive).

Turning to NOLC1 isoform 2 (UniProt Q14978), the log2 fold change is 0.062 (inactive).

NFATC2IP (UniProt Q8NCF5): the log2 fold change was -0.054 (inactive).

With MSH2 (UniProt P43246), the log2 fold change is -0.006 (inactive).

As to MTOR (UniProt P42345), the log2 fold change was -0.012 (inactive).

In the case of NMU (UniProt P48645), the log2 fold change was 0.078 (inactive).

On to MTMR14 (UniProt Q8NCE2), for which the log2 fold change was -0.061 (inactive).

On to NECTIN2 isoform 2 (UniProt Q92692), for which the log2 fold change was -0.003 (inactive).

Consider NDUFA7 (UniProt O95182), for which the log2 fold change is 0.027 (inactive).

Turning to MRPS24 (UniProt Q96EL2), the log2 fold change was 0.086 (inactive).

Consider OPHN1 (UniProt O60890), for which the log2 fold change was -0.014 (inactive).

For the target NPEPPS (UniProt P55786), the log2 fold change was -0.007 (inactive).

Consider NACC1 (UniProt Q96RE7), for which the log2 fold change is -0.019 (inactive).

These data come from the supplement of paper PMC10849652.
